# Screens deposited in PubChem BioAssay by National Center for Advancing Translational Sciences (NCATS).
# pAkt inh: HTS Assay for Inhibitors of Akt Phophorylation: Primary Screen. AID 651550, 2012. activity change, % for hits at 50 µM. 360,000 compounds, 0.32% hits. Neuro2A IGF-stimulated pAkt S473 HTRF, 20 min; active compounds read low; in the data active means activity change below about -80%; inconclusive means mostly about -51% to -80%; further: on the % scale 0 is the no-effect control and ±100 the full control effect
#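 Single-point screen (50 µM final compound) in Neuro2A cells stimulated 20 min with 6 nM IGF at 37 deg C. After lysis, Ser473-phosphorylated Akt read by HTRF (ex 330 nm, em 615/665 nm) as the 665/615 ratio.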
# A-T KAP1 phos: qHTS Assay for Identifying a Potential Treatment of Ataxia-Telangiectasia; F2112 A-T fibroblasts, KAP-1 phosphorylation AlphaLISA; neocarzinostatin DNA damage 30 min before lysis; Potency, µM (titrated, usually from 57.5 µM), without a hit: at the highest dose activation, usual class: activators; 320,000 compounds, 0.19% hits; further: potency means the concentration at half of the fitted maximal effect; % of control where 0% means no effect; nearly all actives have a fitted effect of over 45% in size
#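 ATM-like activity read as KAP-1 phosphorylation via AlphaLISA donor/acceptor antibody pairs after lysis and 6 hr at 25C. Cells were ATM-null patient fibroblasts (F2112, hTERT), dosed 60 min, then exposed to the DSB inducer NCS for 30 min.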
# BRCA1 expr up: qHTS Assay to Identify Small Molecule Activators of BRCA1 Expression; MCF7-BRCA1-FFLuc reporter, luminescence, 48 h; response scale: scaled: vehicle 0%, 10 µM genistein 100%; Potency, µM (doses to about 46.1 µM), for the others: at the highest dose activation, hits mostly activators; 380,000 compounds, 1.1% hits; AID 624202, 2012; further: potency means the concentration at half of the fitted maximal effect; nearly all actives have a fitted effect of over 80% in size
#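 Quantitative HTS in MCF7 cells stably reporting BRCA1 expression via firefly luciferase. Compound treatment lasts 48 h at 37 °C in phenol-red free MEM. Activation is expressed relative to genistein at 10 microM and DMSO.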
# CCT modulator: High-Throughput Screening for Modulators of Cytosolic Chaperonin Activity. purified chaperonin ATPase assay, HTRF ADP detection, 30 min. activity change, % (no concentration beside the values), hits read low. 360,000 compounds, 0.3% hits. AID 651819, 2012; in the data active means activity change below about -30%; further: on the % scale 0 is the no-effect control and ±100 the full control effect
#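 Enzyme 40 or 20 nM (batch-dependent) in Tris pH 7.4/KCl/MgCl2/DTT; cpd 76 uM single point; ATP 10 uM; 30 min 37 °C; Transcreener ADP HTRF detection, 30 min RT; ratio 665/615.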
# MmCpn inh: Inhibitors of TCP-1 ring complex (TRiC) of Methanococcus maripaludis (MmCpn): qHTS | purified Mm-Cpn ATPase, ADP Transcreener TR-FRET | 330,000 compounds, 0.031% hits | Potency, µM (series often up to 76.9 µM), for the others: top-dose activity, negative = inhibition, most hits filed as inhibitors; further: potency means the concentration at half of the fitted maximal effect; on the % scale 0 is the no-effect control and ±100 the full control effect; nearly all actives have a fitted effect of over 80% in size
#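 Quantitative HTS used 25 nM Mm-CPN and 10 uM ATP in magnesium/KCl Tris buffer, pH 7.4, with 1 mM DTT. Hydrolysis ran 30 min at 37°C; ADP was read by HTRF.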
# * = called active by the depositor; i = inactive; u = inconclusive; x = not tested or not shown; [ ] = dose if it differs, or a comment. Most compounds without a hit are left out; they make up all but 1.8% or so of the library. Unless noted, the call rests on the fitted dose curve; in most records, active means well fitted curve in the direction sought with a large enough effect; inconclusive means small, poorly fitted or top-dose-only effect, or another doubt; inactive means no such curve, though single readings can be large; an effect the other way counts as inactive or inconclusive.
SMILES,pAkt inh,A-T KAP1 phos,BRCA1 expr up,CCT modulator,MmCpn inh
CC(C)n1c(/C=C/c2ccccc2)nc2ccccc21,i,0%,2.2µM*,-2,2%
O=C(Cn1cnc2ccccc2c1=O)N1CCN(Cc2ccc3c(c2)OCO3)CC1,i,2%,-10%,-54*,-23%
Cc1ccc2cc3cc(C(=O)N4CC(C)CC(C)C4)oc3nc2c1 (stereo not given),i,-1%,82%,0,2%
Cc1ccn2c(NC3CCCC3)c(-c3ccccn3)nc2c1,i,4%,-64%,-93*,-3%
O=C(CN1CCCCC1)Nc1nc(-c2ccc(F)c(F)c2)cs1,i,9%,7.1µM*,2,1%
COc1ccc(Nc2nc3ccccc3s2)cc1,i,8%,5µM*,-1,0%
CCOc1ccc(C(=S)NC2CCCCC2)cc1,i,15%,10µM*,-1,-1%
COc1ccc(/C=N/NC(=O)c2ccc(Br)cc2)cc1Cn1cc(Cl)cn1,i,1%,-11%,-1,-4%
O=C(O)CCCC(=O)Nc1nc(-c2ccc(F)cc2)cs1,-115%*,-2%,-4%,3,-1%
O=c1oc2c3c4c(cc2c(C(F)(F)F)c1CCN1CCOCC1)CCCN4CCC3,-109%*,2%,1%,0,1%
COC(=O)CCCC1=CC2=CC(=O)C(C)(OC(=O)c3cccs3)C(=O)C2=CN1C1CCCCC1 (stereo not given),i,25µM*,-12%,0,-4%
O=C1NC(=S)SC1=Cc1cc(Br)ccc1O,i,x,-40%,-1,x
CCOC(=O)c1cc(C(C)=O)n2ccccc12,x,11%,7%,3,1%
Clc1ccccc1Sc1cnc2ccccc2n1,-91%*,1%,26%,1,-10%
CCOC(=O)C1(Cc2cccc(OC)c2)CCCN(C(=O)CCN2CCCO2)C1 (stereo not given),i,-14%,4µM*,2,0%
O=C1c2ccccc2C(=O)N1c1cccc(N2C(=O)c3ccccc3C2=O)n1,x,x,0%,x,x
CCC(=O)Nc1ccc2nc(SCCOc3ccc(C)cc3)sc2c1,x,x,21%,x,x
COC(=O)[C@]1(C)N[C@H](CN(C)C(=O)Nc2ccccc2)[C@@H]2C(=O)N(C)C(=O)[C@@H]21,i,5%,13%,0,-1%
CNC(=O)c1[nH]nc2c1CCc1cc(OC)ccc1-2,i,10µM*,u,-1,-1%
N#Cc1ccccc1S(=O)(=O)N1CCN(C(=O)C2CCC2)CC1,i,0%,-8%,-3,1%
O=C(Nc1nc2c(s1)CCCC2)c1cccs1,i,-1%,u,-1,-3%
COc1ccccc1/C=C/C(=O)NC(=S)Nc1ccccn1,i,-2%,-19%,-2,2%
O=c1oc(Nc2ccccc2Cl)nc2ccccc12,i,-1%,u,0,0%
Nc1c(-c2ccccc2)cnn1-c1cccc(C(F)(F)F)c1,i,13%,5µM*,-2,2%
COc1ccccc1-c1nn2c(=O)cc(C)nc2s1,i,15%,10µM*,-3,-1%
SMILES,pAkt inh,A-T KAP1 phos,BRCA1 expr up,CCT modulator,MmCpn inh
COc1ccc(-c2nc(SC)n(C(=O)c3ccco3)n2)cc1,i,-6%,11µM*,-1,-1%
CCN(CC)S(=O)(=O)c1ccc(NC(=O)CSc2nnc3c(n2)[nH]c2ccccc23)cc1,x,x,11%,x,x
O=C(Nc1cccc(-c2cnc3ccccc3n2)c1)c1ccccc1,i,-5%,18%,0,1%
COC(=O)c1c(-c2ccc(SC)cc2)sc2ccccc12,i,19%,78%,1,u
Cc1cccc(C(=O)OCC(=O)c2ccc3c(c2)OCO3)c1O,i,6%,6.3µM*,0,-4%
COC(=O)c1c(-c2ccc(OC)cc2)sc2ccccc12,x,u,x,x,35µM*
N#CCCn1cc(/C=C(\C#N)c2nc3ccccc3s2)c(-c2ccc(F)cc2)n1,-88%*,3%,-8%,1,-7%
CCOC(=O)c1cnc(-c2ccccc2)nc1N,i,3%,4µM*,1,1%
COc1ccc(N2C(=O)CC(NNC(=O)c3cccnc3)C2=O)cc1 (stereo not given),i,2%,0%,-43*,0%
C=CCn1c(Sc2nnc(C)s2)nc2c1c(=O)[nH]c(=O)n2C,-124%*,-2%,-5%,-3,-4%
Cc1ccc(-c2onc3ccc(C(=O)O)cc23)cc1,i,-1%,-3%,0,-1%
Nc1ccc[n+](CC(=O)c2ccc(F)cc2)c1,x,x,-72%,x,x
COC(=O)[C@@H]1CCCN1C(=O)CCc1nnc(CCC2CCCCC2)o1,i,-6%,11µM*,-3,2%
O=C(CSc1nnc2ccccn12)c1ccc2c(c1)OCCO2,i,-2%,7.1µM*,-2,-4%
COc1ccc(-c2nnc(NC(=O)c3c(OC)cccc3OC)s2)cc1,i,6%,-19%,0,-3%
CCOC(=O)/C(C#N)=C/Nc1ccsc1C(=O)OC,i,1%,-10%,-49*,1%
O=C(Nc1ccc(-c2cnco2)cc1)c1ccc(F)cc1F,i,34%,5µM*,1,u
Cc1ccc(NC(=O)c2cnn3c2NC(=C2CC2)C=C3C(F)F)cc1C,x,x,-4%,x,x
COc1ccccc1NC(=O)N1CCN(c2cccc(C(F)(F)F)c2)CC1,i,-5%,-6%,0,-1%
Cc1nnc(NC(=O)CSc2cn(CCNC(=O)c3ccccc3)c3ccccc23)s1,i,-3%,32%,3,-1%
COc1cc(Cl)ccc1OCc1cc(C(=O)N2C[C@@H]3CCC[C@H]2C3)no1,i,-2%,u,-2,-1%
CC1CCCC(NC(=O)c2ccc3c(c2)OCCO3)C1C (stereo not given),i,3%,7.1µM*,2,0%
COc1ccc(CCn2c(S)nc3ccccc3c2=O)cc1,i,1.8µM*,-33%,1,-2%
CC(=O)c1oc2ccccc2c1N,i,6%,-7%,1,-2%
CCN(N=O)c1ccc(/C=C/c2ccnc3ccccc23)cc1,x,x,14%,x,x
Cc1ccc(Nc2nc(N)nc(CSc3ncccn3)n2)cc1,i,-5%,2.2µM*,-1,u
Cc1ccc(CSc2nc3sc(C)c(C)c3c(=O)n2Cc2ccco2)cc1,x,1%,3%[1.84 µM],-31*,-3%
